Assay outcomes (PubChem BioAssay)
Compounds with a hit are over-represented: about 6.1% of the library has one in this group of screens.
D1 ag: activates the human D1 dopamine receptor | P21728 | activation, % at 2 µM | HEK293 T-REx D1 cells, calcium flux, agonist mode | hit rate 1% among 360,000 | AID 504660; in the data active = activation above about 30%; note: 0% is about no effect
Target sequence (P21728 whole entry, looked up): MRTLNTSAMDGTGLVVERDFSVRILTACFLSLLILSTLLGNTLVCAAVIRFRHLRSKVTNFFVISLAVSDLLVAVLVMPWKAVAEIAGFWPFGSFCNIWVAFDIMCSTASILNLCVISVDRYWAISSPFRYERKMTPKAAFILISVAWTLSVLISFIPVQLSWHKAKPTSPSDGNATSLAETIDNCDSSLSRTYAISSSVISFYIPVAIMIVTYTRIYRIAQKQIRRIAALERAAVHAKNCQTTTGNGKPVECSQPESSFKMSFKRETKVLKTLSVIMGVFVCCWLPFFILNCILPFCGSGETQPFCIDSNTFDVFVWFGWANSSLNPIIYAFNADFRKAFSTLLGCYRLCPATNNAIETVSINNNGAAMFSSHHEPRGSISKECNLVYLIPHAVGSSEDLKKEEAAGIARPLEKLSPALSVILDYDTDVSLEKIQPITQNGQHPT
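Agonism was scored from calcium flux recorded over 180 s (1 read/s) after pintool compound addition, following a 10-cycle baseline. Cells were inducible force-coupled HEK293 TREx D1, plated overnight at 30 C and loaded with no-wash calcium dye.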
D1 antagonist: human D1 dopamine receptor antagonism. P21728. HEK293 TREx D1 cells, calcium flux, dopamine EC80; active compounds read low. activity change, negative = inhibition, % at 10 µM. hit rate 3.2% among 360,000; in the data active = activity change below about -30%; note: % is set by controls: 0 for no effect and ±100 for the full control effect
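Tetracycline-induced HEK293 T-REx cells with force-coupled D1 receptor were loaded with a no-wash calcium dye. Compound was added after a 10 s baseline and read kinetically for 180 s; EC80 dopamine was then added and calcium flux followed another 180 s.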
D3 antag: blocks the human D3 dopamine receptor. P35462. D3R cells, DiscoveRx beta-arrestin luminescence, antagonist mode; active compounds read low. max response, negative = inhibition, %. hit rate 2.5% among 360,000. AID 652054; in the data active = max response below about -50%; inconclusive = no clear call, values can overlap the other calls; note: % is set by controls: 0 for no effect and ±100 for the full control effect
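Cells expressing the human receptor were seeded at 1500 cells/well, incubated overnight at 37 degrees C in 5% CO2, then exposed to library compounds with dopamine controls for 90 minutes at 37 degrees C before luminescent detection.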
D1 potentiator: enhances dopamine response at the human D1 receptor; HEK293 TREx D1 cells, calcium flux, dopamine EC20 potentiation; potentiation, % at 10 µM; AID 504651; hit rate 0.036% among 360,000; in the data active = potentiation above about 30%; note: 0% is about no effect
D3 ag: activates the human D3 dopamine receptor | hit rate 0.58% among 410,000 | max activation, % | AID 652048 | D3R DiscoveRx beta-arrestin cells, luminescence, 90 min | P35462; in the data active = max activation above about 30%; note: 0% is about no effect
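Agonist-mode cell screen: cells plated at 1500/well and incubated overnight at 37 °C, then exposed to library compounds for 90 min at 37 °C. Detection reagent was added for 30–60 min at room temperature, and luminescence was read.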
ERG-DNA inh: inhibitors of human ERG Ets domain-DNA interaction; P11308; fluorescence polarization, His-ERG Ets domain / labelled DNA; Potency, µM (series often up to 76.9 µM), for the others: top-dose FP activity, negative = inhibition, actives largely listed as inhibitors; hit rate 0.028% among 370,000; active = well fitted inhibition curve with a large enough effect in the polarisation, with a control signal flat; inconclusive = small, poorly fitted or top-dose-only effect, or effect the other way, or a change in a side signal; inactive = no such curve, though single readings can be large or run the other way; the % refers to the polarisation;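 note: polarization taken with two DNA probes labelled with fluorescein and Texas red; potency is the fitted concentration of half-maximal effect; % of control where 0% means no effect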
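His-tagged ERG Ets domain (1 uM in the protein solution; 300mM KCl, 50mM Tris-HCl, 1mM EDTA, 1mM DTT, pH 7.5) received compound, then a probe mix of 5 nM fluorescein-DNA and 100nM Texas-615-DNA. Fluorescence polarization was read for both dyes.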
Active calls of the source: *; ? = inconclusive; . = no result shown; ! = not confirmed by another sample.

SMILES	D1 ag	D1 antagonist	D3 antag	D1 potentiator	D3 ag	ERG-DNA inh
O=C(c1ccc([N+](=O)[O-])o1)N1CCN(c2nc3c(Cl)cccc3s2)CC1	3	-34*	1	-9	-2	1%
N#C/C(=C/Nc1ccccc1C(=O)O)C(N)=O	1	-12	-3	-6	2	1%
Oc1ccccc1C(=S)N1CCN(c2cccc(Cl)c2)CC1	2	-39*	-8	-4	-6	-2%
CCOCCCNC(=O)C(NC(=O)CNC(C)=O)c1ccc(C)cc1 (stereo unspecified)	5	-5	17	-4	0	-1%
Cc1ccccc1C(=O)N1CCC(C(=O)OCC(=O)Nc2cccc([N+](=O)[O-])c2C)CC1	3	-2	6	7	0	-7%
COc1ccc(C(=O)Nc2cc3c(oc2=O)CCCC3=O)cc1	6	-7	-10	-1	-15	9%
N#Cc1nc(-c2ccc(OCc3ccccc3)cc2)oc1NCCN1CCOCC1	11	-27	.	-4	.	.
CC(C)C[C@@H](CSc1ccc(Br)cc1)N1CCN(CC(C)C)CCC1=O	4	4	-50*	0	-43	4%
COc1ccc(C(=O)N2CCN(CCc3ccccn3)CC2)cc1	50*!	-46*!	-10	6	-14	-1%
C1=C(c2ccccc2)Nc2nnnn2C1	8	3	-21	-3	-4	6%
CCN(CC)S(=O)(=O)c1ccc(Oc2ccccc2OC)cc1	8	-15	3	-3	-11	-6%
C=C(C)C(=O)OCCCCCCOc1ccc(C(=O)O)cc1	1	19	12	2	2	-5%
N#Cc1ccccc1CSc1ccc(-c2nc3ccccc3[nH]2)cn1	15	-35*	20	-6	-5	.
COc1ccc(CNC(=O)C2CCN(c3nc4ccc(C)cc4[nH]3)CC2)cc1	38*	-1	.	7	-1	-1%
Cc1oc(-c2ccc(C(=O)NCCc3ccc(Cl)cc3)cc2)nc1CSc1ccccc1	32*	0	.	1	8	0%
CSc1ccccc1NC(=O)CN(C)Cc1ccc(Br)cc1	8	13	?	-6	-38	-2%
NC(c1ccc(F)c(F)c1)c1nc(-c2cncnc2)cs1 (stereo unspecified)	.	.	0	.	1	.
COc1ccccc1C(O)(c1ccccc1)c1ccccc1OC	.	.	-10	.	-4	-3%
Cc1cc(C)cc(Oc2nc3c(C)cccn3c(=O)c2/C=C(\C#N)c2nc3ccccc3[nH]2)c1	1	-11	.	-1	3	-3%
O=C(CSCC(=O)Nc1ccccc1)N/N=C/c1c(O)ccc2ccccc12	20	-29	-20	-11	2	-10%
S=C(NCc1ccc2c(c1)OCO2)NC1CCN(Cc2ccccc2)CC1	38*	-15	-60*	-6	-20	0%
COC(=O)C1=NN(C(=O)c2cccc(Cl)c2)C(O)(C(C)(C)C)C1 (stereo unspecified)	31*	-15	5	-7	11	2%
COc1ccc(-c2c(-c3ccsc3)oc(=O)c3cc(OC)c(OC)cc23)cn1	.	.	15	.	9	6%
CCC1=NN(C(=O)Cc2ccc([N+](=O)[O-])cc2)C(O)(C(F)(F)F)C1 (stereo unspecified)	33*	-12	-1	-3	5	-25%
Cc1cc(C)c(NC(=O)c2ccc3c(c2)C(=O)N(Cc2cccnc2)C3=O)c(C)c1	10	-8	-9	5	-5	-13%
SMILES	D1 ag	D1 antagonist	D3 antag	D1 potentiator	D3 ag	ERG-DNA inh
C[C@H](CO)N1C[C@H](C)[C@@H](CN(C)CC2CCCCC2)Oc2ccc(NC(=O)Cn3cnnn3)cc2C1=O	.	.	12	.	35*	13%
COc1ccccc1NC(=O)c1ccc(NC(=O)COC(=O)C2CCCO2)cc1 (stereo unspecified)	2	-11	9	-2	-5	-4%
O=C(NCc1ccccc1)C1COc2ccccc2O1 (stereo unspecified)	0	2	15	1	-5	-2%
CCOc1ccc(-c2c(C(=O)N/N=C/c3ccco3)nnn2-c2nonc2N)cc1	29	25	6	-5	-15	3%
CCOc1ccc2nc(NC(=O)CS(=O)(=O)c3ccc(C)cc3)sc2c1	0	-14	122	-4	38*	1%
CN(c1ccc(C(=O)Nc2cccnc2)cc1)S(=O)(=O)c1ccccc1	0	-6	-2	-3	-1	1%
COc1ccc(CCNC(=O)C2CCN(Cc3nc(-c4ccc(OC)c(OC)c4)oc3C)CC2)cc1OC	2	10	.	0	6	1%
CSc1nc(C)c(Oc2ccccc2)c(=O)n1C	-4	-71*	8	-12	-2	-19%
COc1ccc(-n2sc3ccc(F)cc3c2=O)cc1	9	-4	-55*	1	-43	16%
Cc1ccccc1S(=O)(=O)Cc1ccc(C(=O)NCCN(Cc2ccccc2)C(C)C)o1	1	13	?	-1	-20	0%
Cc1ccc(C)c(N2CCN(CCCNC(=O)Cn3cc4c(n3)CCCCC4)CC2)c1	33*	-12	-96*	-5	-13	-4%
CCCc1cc(=O)[nH]c2nnc(SCC(=O)N3CC(C)OC(C)C3)n12 (stereo unspecified)	3	-65*	13	-2	6	4%
Cc1cc(/C=C2/C(=O)N(C)C(=S)N2C)ccc1N1CCCC1	127*	.	-17	8	8	73%
Cc1cc(N2CCOCC2)nc2ccc(NC(=O)CCC(=O)N3CCN(c4ccc(F)cc4)CC3)cc12	-1	-11	51	3	5	-7%
O=[N+]([O-])c1ccc(/C=N/Nc2nc(NCc3ccccc3)nc(N3CCOCC3)n2)cc1	5	-12	9	-2	0	-5%
COc1cc(C(=O)Nc2ccc(S(=O)(=O)Nc3cc(C)on3)cc2)cc(OC)c1OC	0	-79*	?	-2	-1	9%
CCN1CCN(c2ncnc3scc(-c4ccc(C)cc4)c23)CC1	1	8	-92*	0	-7	8%
CCN(Cc1ccccc1)C(=O)CCc1nnc(CCCc2ccccc2)o1	0	11	28	3	2	-5%
COC(=O)c1cc(NS(=O)(=O)c2ccc3c(c2)CCC(=O)N3)cc(C(=O)OC)c1	-2	17	31	-4	33*	-12%
COc1ccc(N2CCN(CC(O)COCCOc3ccc(Br)cc3)CC2)cc1 (stereo unspecified)	29	-24	10	-10	-2	7%
N#Cc1ccc(-c2ccc(OCC(=O)NCCc3ccccc3)cc2)cc1	36*	-48*	15	-7	-1	-4%
CCC(C(=O)O/N=C(\N)c1ccccc1)c1ccccc1 (stereo unspecified)	4	-5	4	0	-1	-7%
COC(=O)C1CN(C(=O)COc2ccccc2)c2ccccc2O1 (stereo unspecified)	3	4	3	5	0	-11%
COc1ccccc1CNC(=O)CSc1ncc(C(=O)Nc2ccccc2)c(=O)n1C	3	14	-69*	-2	-10	15%
CSCCCN1CCC(n2nccc2NC(=O)CCCc2ccccc2)CC1	3	11	-50*	0	-47	10%
